Source: PubChem BioAssay (several laboratories)
SENP8 block-1: inhibitors of human SENP8 protease. 330,000 tested, 1.2% active. Q96LD8. AID 2540. inhibition, % at 10 µM. purified SENP8, Z-RLRGG-aminoluciferin cleavage, luminescence; in the data active means inhibition above about 50%
EBI2 block: antagonists of human EBI2 receptor | inhibition, % at 5 µM | 360,000 tested, 0.81% active | P32249 | EBI2 beta-arrestin recruitment, luminescence, 7a,25-OHC stimulated; in the data active means inhibition above about 38%;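 further: enzyme fragment complementation signal reports receptor beta-arrestin coupling in cells; 0% = agonist plus DMSO wells and 100% = wells without agonist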
SENP6 block: inhibitors of human SENP6 protease; AID 2599; 330,000 tested, 1.8% active; Q9GZR1; Recombinant SENP6 catalytic domain, aminoluciferin luminescence; inhibition, % at 10 µM;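 active means inhibition above about 50% at the single tested dose, limit read from the data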;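 further: plate controls were DMSO wells with enzyme for no effect and DMSO wells lacking enzyme for full effect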
Target sequence (Q9GZR1 628-1112 limits assumed): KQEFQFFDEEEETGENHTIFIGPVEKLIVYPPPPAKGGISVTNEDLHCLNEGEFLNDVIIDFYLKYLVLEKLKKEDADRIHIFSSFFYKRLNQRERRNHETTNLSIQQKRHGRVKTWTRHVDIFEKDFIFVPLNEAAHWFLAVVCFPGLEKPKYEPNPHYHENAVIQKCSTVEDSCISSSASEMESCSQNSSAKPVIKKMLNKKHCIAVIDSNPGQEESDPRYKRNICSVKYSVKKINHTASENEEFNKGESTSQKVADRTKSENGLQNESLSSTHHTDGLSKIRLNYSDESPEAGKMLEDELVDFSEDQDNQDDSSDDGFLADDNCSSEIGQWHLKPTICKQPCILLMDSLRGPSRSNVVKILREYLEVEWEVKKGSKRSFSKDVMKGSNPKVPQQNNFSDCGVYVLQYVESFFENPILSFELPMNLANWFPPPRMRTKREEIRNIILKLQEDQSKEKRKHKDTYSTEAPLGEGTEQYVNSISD
SENP7 block: blocks the human protease SENP7. Q9BQF6. recombinant SENP7, Z-RLRGG-aminoluciferin luminescence, 40 min. inhibition, % at 5 µM. 330,000 tested, 1.5% active. AID 434973;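 active means inhibition above about 50% at the single test dose, limit read from the data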;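 further: plate controls were DMSO with enzyme for no effect and no enzyme buffer wells for full effect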
AHR act: activates the human aryl hydrocarbon receptor; P35869; AHR-responsive luciferase reporter cells, luminescence; activation, % at 5 µM; 320,000 tested, 2.5% active; in the data active means activation above about 47%;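 further: 0% = vehicle wells and 100% = reference agonist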
SENP8 block-2: blocks human SENP8 cleavage of Nedd8 substrate; 360,000 tested, 0.64% active; Q96LD8; recombinant SENP8, Nedd8 substrate fluorescence; inhibition, % at 20 µM; in the data active means inhibition mostly above about 40%, no sharp cut-off; inactive means mostly below about 27%
SENP8 inh conf: SENP8 (human) inhibition, single concentration confirmation; 1,400 tested, 15% active; shares compounds with SENP8 block-2; inhibition, % at 25 µM; purified SENP8, Nedd8-AMC/pro-Nedd8 cleavage fluorescence, 30 min; AID 624319; in the data active means inhibition mostly above about 39%, no sharp cut-off; inactive means mostly below about 34%
* hit, by the source's call. Shown are actives, neighbours in structure and some others; about 5% of the full set was active somewhere.

`CCOC(=O)CN1C(=O)S/C(=C/c2ccc(O)c([N+](=O)[O-])c2)C1=O` gave SENP8 block-1 -16, EBI2 block 13, SENP6 block -9, SENP7 block 4, AHR act -1, SENP8 block-2 48* and SENP8 inh conf 6.
O=C(NC(=S)Nc1cccc2c(O)cccc12)c1ccccc1[N+](=O)[O-] was read as SENP8 block-1 35, EBI2 block -4, SENP6 block 48, SENP7 block 6, AHR act 9, SENP8 block-2 47* and SENP8 inh conf 15.
For CCOc1cc(C(=S)N2CCOCC2)cc(Br)c1OS(=O)(=O)c1ccccc1 the results were SENP8 block-1 6, EBI2 block 21, SENP6 block -8, SENP7 block -6, AHR act -2, SENP8 block-2 42* and SENP8 inh conf 66*.
Cc1ccn(C(C)CC(=O)Nc2ccc(-c3ccno3)cc2)n1 (stereo unspecified) was read as SENP8 block-1 8, EBI2 block -5, SENP6 block -4, SENP7 block 0, AHR act 2 and SENP8 block-2 -1.
Screening COc1ccc(NC2CCCN(C(=O)CSc3ccccn3)C2)cc1OC (stereo unspecified) returned SENP8 block-1 4, EBI2 block -18, SENP6 block -7, SENP7 block 6, AHR act 4, SENP8 block-2 28* and SENP8 inh conf 33.
CCN(CC)c1ccc(N=Cc2ccc(N(CC)CC)cc2O)cc1 was read as SENP8 block-1 5, EBI2 block 34, SENP6 block 5, SENP7 block 9, AHR act 7, SENP8 block-2 58* and SENP8 inh conf 11.
N/C(=N\OC(=O)c1cccc(Cl)c1)c1ccncc1 was read as SENP8 block-1 3, EBI2 block -6, SENP6 block -26, SENP7 block 7, AHR act 42 and SENP8 block-2 14.
For CC1(OC(=O)c2ccc(Cl)nc2)C(=O)C=C2C=C3CCCN3C=C2C1=O (stereo unspecified) the results were SENP8 block-1 7, EBI2 block -17, SENP6 block 14, SENP7 block 7, AHR act -2, SENP8 block-2 65* and SENP8 inh conf 44*.
CC(=O)Nc1ccc(-c2cc(NC(C)=O)n(-c3ccccc3)n2)cc1 was read as SENP8 block-1 -2, EBI2 block 1, SENP6 block -12, SENP7 block -11, AHR act 31 and SENP8 block-2 -27.
Cc1ccc2c(c1)Oc1ccc(NC(=O)CCl)cc1C(=O)N2 was read as SENP8 block-1 9, EBI2 block 9, SENP6 block 8, SENP7 block 7, AHR act 20 and SENP8 block-2 15.
Screening O=C(OCn1nnc2ccccc2c1=O)C1CCCCC1 returned SENP8 block-1 -5, EBI2 block 1, SENP6 block -31, SENP7 block 6, AHR act -1, SENP8 block-2 42* and SENP8 inh conf 12.
`O=C(O)c1cc([N+](=O)[O-])cc2c1nnn2O` gave SENP8 block-1 2, EBI2 block 16, SENP6 block -10, SENP7 block -3, AHR act -1 and SENP8 block-2 16.
CCOC(=O)C1=C[C@@H](c2ccccc2)N(S(=O)(=O)c2ccc(C)cc2)[C@H]1c1cccc(Cl)c1 was read as EBI2 block 12 and SENP8 block-2 -1.
Screening CCCCCCCCNc1ccccc1S(=O)(=O)NCc1ccccc1 returned EBI2 block -5, SENP7 block -9 and SENP8 block-2 -78.
`COc1cc(/C=N/NC(N)=O)cc(Br)c1OCc1ccccc1C` gave SENP8 block-1 -4, EBI2 block -3, SENP6 block -9, SENP7 block -1, AHR act 26 and SENP8 block-2 7.
For Cc1cccc(Nc2ccncc2S(N)(=O)=O)c1 the results were SENP8 block-1 1, EBI2 block 13, SENP6 block -2, SENP7 block 3, AHR act 0 and SENP8 block-2 10.
Screening O=C(O)c1ccccc1NC(=O)c1cc2ccccc2oc1=O returned SENP8 block-1 11, EBI2 block 0, SENP6 block 9, SENP7 block 24 and SENP8 block-2 7.
Screening COc1ccccc1Cn1nnc2c(=O)[nH]c(C3CCN(C(=O)c4ccc(F)cc4)CC3)nc21 returned SENP8 block-1 2, EBI2 block -15, SENP6 block 8, SENP7 block -1, AHR act 1, SENP8 block-2 53* and SENP8 inh conf 8.
For CC(C)N(Cc1cnn(C)c1)Cc1nc(Cc2ccccc2Cl)no1 the results were SENP8 block-1 -3, EBI2 block 4, SENP6 block -5, SENP7 block 8, AHR act 0, SENP8 block-2 47* and SENP8 inh conf 2.
For Cn1cccc1C(=O)c1ccc(Cl)cc1Cl the results were SENP8 block-1 -2, EBI2 block 4, SENP6 block -4, SENP7 block -3, AHR act 1 and SENP8 block-2 15.
CCc1nnc(NC(=O)CSc2nc3c(c(=O)n2C)SC(C)C3)s1 (stereo unspecified) was read as SENP8 block-1 -11, EBI2 block -2, SENP6 block 4, SENP7 block -4, AHR act 37 and SENP8 block-2 9.
For COc1ccc(-c2cc(C)no2)cc1S(=O)(=O)NCC(C)c1ccccc1 (stereo unspecified) the results were SENP8 block-1 6, EBI2 block 8, SENP6 block -3, SENP7 block -1, AHR act 4 and SENP8 block-2 11.
NC(=O)c1ccc(NC(=O)Cc2ccc(S(=O)(=O)N3CCCCC3)cc2)cc1 was read as SENP8 block-1 1, EBI2 block 4, SENP6 block 1, SENP7 block 5, AHR act -2 and SENP8 block-2 -15.
`CCc1nc2c(OCC=C(C)C)cccn2c1N(C)C(=O)c1ccccc1F` gave EBI2 block 1, SENP8 block-2 41* and SENP8 inh conf 15.
O=C(CCc1nc2ccccc2[nH]1)N1CCc2ccccc2C1 was read as SENP8 block-1 -8, EBI2 block -2, SENP6 block 11, SENP7 block -15, AHR act 5, SENP8 block-2 45* and SENP8 inh conf 54*.
`Cc1onc(-c2ccccc2)c1C(=O)NCCc1ccc(Cl)cc1` gave SENP8 block-1 1, EBI2 block 1, SENP6 block -11, SENP7 block 4, AHR act -8, SENP8 block-2 51* and SENP8 inh conf 5.
